Test results from the supplement of paper PMC4466140.

B1: unnamed (peptide)
chain: EVTPKVPERPSRRKT

Each binder was assayed against AgAbp1 (assay: SPOT peptide array binding signal intensity (averaged, normalized) (arbitrary units (background-subtracted, floor 0; scale differs between SH3 domains)); higher = stronger binding of the SH3 domain to the peptide).
Method in brief: (§1)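 Spot intensities were captured after detection with anti-GST antibody, an HRP-linked anti-mouse secondary and luminol, and quantified with Genespotter. The probes were GST-fused SH3 domains from four yeast species, produced in E. coli BL21(DE3), purified on glutathione Sepharose and incubated at 10 μg/ml overnight at 4°C on cellulose-bound synthetic 15-mer peptides with cysteines replaced by serines. Binding signal is the normalized, background-subtracted spot intensity averaged over replicates, and its arbitrary units differ between domains.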

Binder	SPOT peptide array binding signal intensity
B1	377

Each binder was assayed against AgBbc1 in the same assay as above.
Method in brief: as §1

Binder	SPOT peptide array binding signal intensity
B1	2180

The binders below were run against AgBem1-D1 in the same assay as above.
Method in brief: as §1

Binder	SPOT peptide array binding signal intensity
B1	13

Each binder was assayed against AgBzz1-D1 in the same assay as above.
Method in brief: as §1

Binder	SPOT peptide array binding signal intensity
B1	819

What follows are binders tested against AgBzz1-D2 in the same assay as above.
Method in brief: as §1

Binder	SPOT peptide array binding signal intensity
B1	136

These binders were tested against AgCyk3 in the same assay as above.
Method in brief: as §1

Binder	SPOT peptide array binding signal intensity
B1	1

Each binder was assayed against AgFus1 in the same assay as above.
Method in brief: as §1

Binder	SPOT peptide array binding signal intensity
B1	4.5

These binders were tested against AgHof1 in the same assay as above.
Method in brief: as §1

Binder	SPOT peptide array binding signal intensity
B1	21.8

These binders were tested against AgHse1 in the same assay as above.
Method in brief: as §1

Binder	SPOT peptide array binding signal intensity
B1	47

Each binder was assayed against AgLsb1 in the same assay as above.
Method in brief: as §1

Binder	SPOT peptide array binding signal intensity
B1	39.9

What follows are binders tested against AgLsb4 in the same assay as above.
Method in brief: as §1

Binder	SPOT peptide array binding signal intensity
B1	2480

What follows are binders tested against AgMyo5 in the same assay as above.
Method in brief: as §1

Binder	SPOT peptide array binding signal intensity
B1	1.25

The binders below were run against AgNbp2 in the same assay as above.
Method in brief: as §1

Binder	SPOT peptide array binding signal intensity
B1	44.5

Each binder was assayed against AgRvs167 in the same assay as above.
Method in brief: as §1

Binder	SPOT peptide array binding signal intensity
B1	11.3

These binders were tested against AgSho1 in the same assay as above.
Method in brief: as §1

Binder	SPOT peptide array binding signal intensity
B1	8.25

These binders were tested against AgSla1-D1-D2 in the same assay as above.
Method in brief: as §1

Binder	SPOT peptide array binding signal intensity
B1	≤ 0

What follows are binders tested against AgSla1-D3 in the same assay as above.
Method in brief: as §1

Binder	SPOT peptide array binding signal intensity
B1	7.75

The binders below were run against CaAbp1-D1 in the same assay as above.
Method in brief: as §1

Binder	SPOT peptide array binding signal intensity
B1	324

Each binder was assayed against CaAbp1-D2 in the same assay as above.
Method in brief: as §1

Binder	SPOT peptide array binding signal intensity
B1	620

What follows are binders tested against CaBbc1 in the same assay as above.
Method in brief: as §1

Binder	SPOT peptide array binding signal intensity
B1	2760

The binders below were run against CaBem1-D1 in the same assay as above.
Method in brief: as §1

Binder	SPOT peptide array binding signal intensity
B1	24

These binders were tested against CaBzz1-D1 in the same assay as above.
Method in brief: as §1

Binder	SPOT peptide array binding signal intensity
B1	1370

Each binder was assayed against CaBzz1-D2 in the same assay as above.
Method in brief: as §1

Binder	SPOT peptide array binding signal intensity
B1	406

Each binder was assayed against CaCyk3 in the same assay as above.
Method in brief: as §1

Binder	SPOT peptide array binding signal intensity
B1	420

What follows are binders tested against CaFus1 in the same assay as above.
Method in brief: as §1

Binder	SPOT peptide array binding signal intensity
B1	≤ 0

Each binder was assayed against CaHof1 in the same assay as above.
Method in brief: as §1

Binder	SPOT peptide array binding signal intensity
B1	4.88

The binders below were run against CaHse1 in the same assay as above.
Method in brief: as §1

Binder	SPOT peptide array binding signal intensity
B1	316

The binders below were run against CaLsb1 in the same assay as above.
Method in brief: as §1

Binder	SPOT peptide array binding signal intensity
B1	≤ 0

The binders below were run against CaLsb4 in the same assay as above.
Method in brief: as §1

Binder	SPOT peptide array binding signal intensity
B1	6660

The binders below were run against CaMyo5 in the same assay as above.
Method in brief: as §1

Binder	SPOT peptide array binding signal intensity
B1	≤ 0

These binders were tested against CaNbp2 in the same assay as above.
Method in brief: as §1

Binder	SPOT peptide array binding signal intensity
B1	80.8

Each binder was assayed against CaRvs167 in the same assay as above.
Method in brief: as §1

Binder	SPOT peptide array binding signal intensity
B1	177

Each binder was assayed against CaRvs167-3 in the same assay as above.
Method in brief: as §1

Binder	SPOT peptide array binding signal intensity
B1	2

The binders below were run against CaSho1 in the same assay as above.
Method in brief: as §1

Binder	SPOT peptide array binding signal intensity
B1	≤ 0

The binders below were run against CaSla1-D1-D2 in the same assay as above.
Method in brief: as §1

Binder	SPOT peptide array binding signal intensity
B1	786

These binders were tested against CaSla1-D3 in the same assay as above.
Method in brief: as §1

Binder	SPOT peptide array binding signal intensity
B1	0.5

Each binder was assayed against ScAbp1 in the same assay as above.
Method in brief: as §1

Binder	SPOT peptide array binding signal intensity
B1	141

The binders below were run against ScBbc1 in the same assay as above.
Method in brief: as §1

Binder	SPOT peptide array binding signal intensity
B1	2080

Each binder was assayed against ScBem1-D1 in the same assay as above.
Method in brief: as §1

Binder	SPOT peptide array binding signal intensity
B1	10

Each binder was assayed against ScBzz1-D1 in the same assay as above.
Method in brief: as §1

Binder	SPOT peptide array binding signal intensity
B1	57.5

These binders were tested against ScBzz1-D2 in the same assay as above.
Method in brief: as §1

Binder	SPOT peptide array binding signal intensity
B1	11.8

What follows are binders tested against ScCyk3 in the same assay as above.
Method in brief: as §1

Binder	SPOT peptide array binding signal intensity
B1	1.53e-05

What follows are binders tested against ScFus1 in the same assay as above.
Method in brief: as §1

Binder	SPOT peptide array binding signal intensity
B1	5

Each binder was assayed against ScHof1 in the same assay as above.
Method in brief: as §1

Binder	SPOT peptide array binding signal intensity
B1	11.5

The binders below were run against ScHse1 in the same assay as above.
Method in brief: as §1

Binder	SPOT peptide array binding signal intensity
B1	≤ 0

Each binder was assayed against ScLsb1 in the same assay as above.
Method in brief: as §1

Binder	SPOT peptide array binding signal intensity
B1	842

The binders below were run against ScLsb2 in the same assay as above.
Method in brief: as §1

Binder	SPOT peptide array binding signal intensity
B1	508

Each binder was assayed against ScLsb3 in the same assay as above.
Method in brief: as §1

Binder	SPOT peptide array binding signal intensity
B1	6280

The binders below were run against ScLsb4 in the same assay as above.
Method in brief: as §1

Binder	SPOT peptide array binding signal intensity
B1	5280

The binders below were run against ScMyo3 in the same assay as above.
Method in brief: as §1

Binder	SPOT peptide array binding signal intensity
B1	1.5

Each binder was assayed against ScMyo5 in the same assay as above.
Method in brief: as §1

Binder	SPOT peptide array binding signal intensity
B1	≤ 0

Each binder was assayed against ScNbp2 in the same assay as above.
Method in brief: as §1

Binder	SPOT peptide array binding signal intensity
B1	270

Each binder was assayed against ScPex13 in the same assay as above.
Method in brief: as §1

Binder	SPOT peptide array binding signal intensity
B1	1490

What follows are binders tested against ScRvs167 in the same assay as above.
Method in brief: as §1

Binder	SPOT peptide array binding signal intensity
B1	924

Each binder was assayed against ScSho1 in the same assay as above.
Method in brief: as §1

Binder	SPOT peptide array binding signal intensity
B1	28.5

These binders were tested against ScSla1-D1-D2 in the same assay as above.
Method in brief: as §1

Binder	SPOT peptide array binding signal intensity
B1	2340

The binders below were run against ScSla1-D3 in the same assay as above.
Method in brief: as §1

Binder	SPOT peptide array binding signal intensity
B1	69.4

Each binder was assayed against SpAbp1-D1 in the same assay as above.
Method in brief: as §1

Binder	SPOT peptide array binding signal intensity
B1	130

The binders below were run against SpBbc1 in the same assay as above.
Method in brief: as §1

Binder	SPOT peptide array binding signal intensity
B1	1260

Each binder was assayed against SpBzz1-D1 in the same assay as above.
Method in brief: as §1

Binder	SPOT peptide array binding signal intensity
B1	514

The binders below were run against SpBzz1-D2 in the same assay as above.
Method in brief: as §1

Binder	SPOT peptide array binding signal intensity
B1	≤ 0

These binders were tested against SpCyk3 in the same assay as above.
Method in brief: as §1

Binder	SPOT peptide array binding signal intensity
B1	0.75

Each binder was assayed against SpHof1 in the same assay as above.
Method in brief: as §1

Binder	SPOT peptide array binding signal intensity
B1	25.4

These binders were tested against SpHof1-2 in the same assay as above.
Method in brief: as §1

Binder	SPOT peptide array binding signal intensity
B1	74.4

Each binder was assayed against SpHof1-3 in the same assay as above.
Method in brief: as §1

Binder	SPOT peptide array binding signal intensity
B1	73.8

The binders below were run against SpHse1 in the same assay as above.
Method in brief: as §1

Binder	SPOT peptide array binding signal intensity
B1	51.2

Each binder was assayed against SpLsb1 in the same assay as above.
Method in brief: as §1

Binder	SPOT peptide array binding signal intensity
B1	1550

The binders below were run against SpLsb4 in the same assay as above.
Method in brief: as §1

Binder	SPOT peptide array binding signal intensity
B1	6800

Each binder was assayed against SpMyo1 in the same assay as above.
Method in brief: as §1

Binder	SPOT peptide array binding signal intensity
B1	4.25

What follows are binders tested against SpNbp2 in the same assay as above.
Method in brief: as §1

Binder	SPOT peptide array binding signal intensity
B1	9.5

Each binder was assayed against SpPex13 in the same assay as above.
Method in brief: as §1

Binder	SPOT peptide array binding signal intensity
B1	≤ 0

These binders were tested against SpRvs167 in the same assay as above.
Method in brief: as §1

Binder	SPOT peptide array binding signal intensity
B1	1310

What follows are binders tested against SpSla1-D1-D2 in the same assay as above.
Method in brief: as §1

Binder	SPOT peptide array binding signal intensity
B1	48.5

These binders were tested against SpSla1-D3 in the same assay as above.
Method in brief: as §1

Binder	SPOT peptide array binding signal intensity
B1	2
